Rows were chosen to be rich in hits. Some 2.3% of all compounds tested hit in one or more screens of this group.
pAkt inh: blocks phosphorylation of Akt; Neuro2A IGF-stimulated pAkt S473 HTRF, 20 min; active compounds read low; activity change, % for hits at 50 µM; 360,000 compounds, 0.32% hits; AID 651550; in the data active = activity change below about -80%; inconclusive = mostly about -51% to -80%; also: % is scaled to controls: 0 for no effect and ±100 for the full control effect
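Single-point screen (50 µM final compound) in Neuro2A cells stimulated 20 min with 6 nM IGF at 37 deg C. After lysis, Ser473-phosphorylated Akt read by HTRF (ex 330 nm, em 615/665 nm) as the 665/615 ratio.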
TDP43 rescue: TDP-43 toxicity inhibition in yeast; 410,000 compounds, 1.8% hits; TDP-43 expressing yeast growth rescue, BacTiter-Glo, 24 h; Potency, µM (series often up to 46.1 µM), without a hit: at the highest dose growth rescue (activation), most hits filed as activators; also: potency is read from the fitted curve at half-maximal effect; % of control where 0% means no effect; nearly all actives have a fitted effect of over 50% in size
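Cell-based yeast growth screen: TDP-43 expression induced in galactose, inoculum OD600=0.02 after raffinose pregrowth to mid-log. Read-out BacTiter-Glo luminescence at 24 hr, 30 deg C; inhibition of toxicity seen as signal increase.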
aSyn rescue: rescues yeast growth from alpha-synuclein toxicity. Potency, µM (top dose mostly 46.1 µM), for the others: at the highest dose growth rescue (activation), actives largely listed as activators. 370,000 compounds, 0.14% hits. AID 652106. Yeast expressing alpha-synuclein, growth rescue, BacTiter-Glo, 24 h; also: potency is read from the fitted curve at half-maximal effect; % of control where 0% means no effect; nearly all actives have a fitted effect of over 65% in size
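Rescue of yeast growth: cells expressing toxic alpha-synuclein, induced in galactose at OD600 0.02, incubated with compound 24 h at 30 C. ATP luminescence quantified growth; inhibitors of toxicity appear as activators.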
Abeta rescue: A-beta toxicity reversal in yeast. yeast expressing A-beta42, growth rescue, OD600, 48 h; response scale: 0% DMSO, 100% iron-clioquinol control. Potency, µM (titrated, usually from 46.1 µM), most hits filed as activators. 410,000 compounds, 0.063% hits. AID 1347071; also: potency is read from the fitted curve at half-maximal effect; nearly all actives have a fitted effect of over 55% in size
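Yeast growth medium received pinned compounds, then yeast cells expressing toxic A-beta were added; plates incubated at 30 C for 48 hr. Growth read as absorbance at 600 nm, normalized to DMSO and equimolar FeCl3 plus clioquinol controls.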
FUS yeast rescue: rescues growth of FUS-expressing yeast | S. cerevisiae FUS-expressing, growth rescue, OD600, 24 h | Potency, µM (series often up to 76.6 µM), most hits filed as activators | 390,000 compounds, 0.24% hits | AID 1347120;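 also: potency is read from the fitted curve at half-maximal effect; plate controls were DMSO vehicle for no effect and reference control for full effect; nearly all actives have a fitted effect of over 55% in size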
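Yeast FUS proteinopathy model; galactose-induced FUS (2%), starting OD 0.005. Cpds in dilution series, 24hr, 30C, 99% humidity. Abs 600 nm growth. Pos ctrl CP55940 (top 92uM final); neg ctrl DMSO.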
* = called active by the depositor; i = inactive; u = inconclusive; x = no result shown; [ ] = another dose, or the depositor's remark. Unless noted, calls follow the shape of the dose curve; as a rule, active = well fitted curve in the direction sought with a large enough effect; inconclusive = small, poorly fitted or top-dose-only effect, or another doubt; inactive = no such curve, though single readings can be large; an effect the other way counts as inactive or inconclusive.

SMILES	pAkt inh	TDP43 rescue	aSyn rescue	Abeta rescue	FUS yeast rescue
c1ccc(-c2cnc(CSc3ncnc4sccc34)o2)cc1	i	22µM*	3%	i	i
COc1cccc(CN2C(=O)C(C)Oc3ccccc32)c1 (centres undefined)	i	2%	19%	i	i
Cc1ccc(CCN=c2c([N+](=O)[O-])nn(-c3ccccc3)n2O)cc1	i	11µM*	20%	i	i
CCn1c(/C=C/c2ccccc2F)nc2ccccc2c1=O	i	8.9µM*	-5%	i	i
CS(=O)(=O)Nc1cccc(NC(=O)c2cccc3c(-c4ccc(F)c(F)c4)coc23)c1	i	10%	0%	i	20µM*
CC(NC(=O)OCc1ccccc1)C(=O)Oc1cc2oc(=O)cc(-c3ccccc3)c2cc1Cl (centres undefined)	i	6.3µM*	3%	i	i
O=C(Nc1ccc(Cl)cc1)c1ccc2ncsc2c1	i	-7%	-19%	i	i
O=C1/C(=C/C=C/c2ccco2)SC(=S)N1c1ccc(O)cc1	i	11µM*	21%	i	i
COc1ccc(CC(=O)N2CCc3cc(OC)c(OC)cc3C2)cc1	i	8%	2%	i	i
Cc1cccc(NC(=O)CN2C(=O)CCSc3ccccc32)c1C	x	x	x	x	i
CCOc1ccc(S(=O)(=O)N(C)c2ccc(OCC(=O)Nc3ccccc3F)cc2)cc1	i	u	0%	i	i
Cc1ccc(C(=O)NCCN(C)C)cc1C	-107%*	4%	0%	i	i
CCOc1ccc(S(=O)(=O)NCC(c2cccs2)S(=O)(=O)c2ccc(C)cc2)cc1 (centres undefined)	x	2.8µM*	x	i	i
Cc1nn(-c2ccccc2)c(N)c1N=Nc1ccccc1	i	u	-14%	i	i
CCCCn1c(SCC(=O)OCC)nc2c(sc(=S)n2-c2ccccc2OC)c1=O	i	13µM*	-15%	i	i
O=C(/C=C/c1ccccc1)NC(=S)NNC(=O)c1cccnc1	i	16µM*	7%	u	i
Cc1ccc(CNC(=O)COc2cc(O)c3c(c2)OC(C)(C)CC3=O)cc1	i	13µM*	9%	i	u
Cc1sc2ncnc(N(C)C3CCCCC3)c2c1C	i	16µM*	5%	i	i
NS(=O)(=O)c1ccc(S(=O)(=O)c2ccccc2)nc1	i	-2%	-1%	i	i
CCCCSc1nnc(-c2ccc(NC(C)=O)cc2)n1C	i	1%	0%	i	x
COc1ccc(S(=O)(=O)Nc2cccc(-c3ccc(N4CCCC4)nn3)c2)cc1OC	x	27%	x	i	i
COc1ccc(OC)c(NC(=O)CSc2nnc(-c3ccco3)n2-c2ccccc2)c1	i	8%	-2%	i	i
O=C(CCCOc1ccc(Cl)cc1Cl)N/N=C/c1ccccc1	i	0%	12%	i	x
Clc1ccc2nc(-c3ccccc3)c(Cc3ccccc3)n2c1	i	0%	-22%	i	i
NC(=O)Nc1ccc(Cl)cc1	i	-13%	0%	i	i
SMILES	pAkt inh	TDP43 rescue	aSyn rescue	Abeta rescue	FUS yeast rescue
COc1cc(Nc2nc(SCc3cccc(Cl)c3)nc3ccccc23)cc(OC)c1	x	18µM*	x	i	i
Cc1ccc2nc(N/N=C\c3ccc([N+](=O)[O-])o3)nc(-c3ccccc3)c2c1	i	-3%	16%	i	i
O=[N+]([O-])c1cc(F)c2cccnc2c1O	i	4µM*	u	u	i
Oc1ccc(Oc2ncc(Cl)cc2Cl)cc1	i	8.9µM*	13%	i	x
COC(=O)NC1c2ccccc2Oc2ccc(C)cc21 (centres undefined)	i	13µM*	3%	i	i
COc1ccc(Cl)cc1NC(=O)CN(C)C(=O)CSc1ccc2c(c1)OCCO2	i	20µM*	23%	i	i
COCc1ccccc1C1=CC(=O)C[C@H](c2ccc(F)cc2)C1	i	u	6%	i	i
S=c1nc(-c2ccccc2)n(-c2ccccc2)[nH]1	i	-8%	-2%	i	i
CCOc1ncccc1C(=O)Nc1ccc(F)cc1	i	-1%	-24%	i	i
COc1ccc(/C=C2\NC(=S)N(CC3CCCO3)C2=O)c(OC)c1C (centres undefined)	i	13µM*	-1%	i	i
Cc1cc(OCCSc2nnc(-c3cccs3)n2C)ccc1Cl	i	u	-1%	i	i
Cc1ccc(-c2c(C(=O)N3CCN(c4cccc(C)c4)C(C)C3)oc(=O)c3ccccc23)cc1 (centres undefined)	x	14µM*	x	i	i
COc1ccccc1C(=O)N1CCN(c2nc3cc(C)cc(C)c3cc2C#N)CC1	i	11µM*	26%	i	i
Cc1cc(C)cc(OCCSc2nc3ccc(NC(=O)COc4ccccc4)cc3s2)c1	x	18%	x	i	i
CCCN1CNc2c(c(=O)[nH]c(=S)n2CCc2cccc(C)c2C)C1	x	x	0%	x	x
Cc1ccc(NC(=O)N2CCC(CN3CCCCCC3)CC2)c(Cl)c1	x	15%	x	i	i
CCOc1ccccc1N1CCN(C(=O)c2ccccc2)CC1	i	15%	-3%	i	i
CN(C)S(=O)(=O)c1ccc(NC(=O)CSc2nc3ccccc3n2-c2ccccc2)cc1	i	-33%	-1%	i	6.3µM*
COC(=O)NC(=S)Nc1ccc(Oc2ccc(Cl)cc2Cl)c(Cl)c1	i	18µM*	-19%	i	i
O=C(Nc1ccc(F)c(Cl)c1)C1Cc2c(-c3cccc(F)c3)ccnc2O1 (centres undefined)	i	18µM*	u	i	i
COc1ccc(OCC(=O)NCc2ccc3c(c2)CCN3C(=O)c2ccccc2)cc1	x	25µM*	x	i	i
Fc1cccc2sc(N3CCCCC3)nc12	i	4%	8%	i	i
CCCNC(=O)C1CCN(c2cc(C)nc3c(-c4ccc(OC)c(OC)c4)c(C)nn23)CC1	x	2%	x	i	i
COc1ccc(-c2coc3c(C(=O)Nc4ccc(OC)nc4)cccc23)c(C)c1	i	35µM*	-17%	i	i

Screens: PubChem BioAssay, National Center for Advancing Translational Sciences (NCATS)
